Rows were chosen to be rich in hits. Some 3.9% of all compounds tested hit in one or more screens of this group.
GDH-TPI inh = counter-screen for M. tuberculosis FBA inhibitors: GDH-TPI coupled enzymes; GDH-TPI coupled enzyme counterscreen, NADH absorbance; inhibition, % at 4.8 µM; 1.2% of 360,000 active;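 also: 0% = DMSO wells and 100% = wells lacking the enzyme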
Mtb FBA inh = inhibits M. tuberculosis FBA enzyme. 2.3% of 360,000 active. AID 588726. inhibition, % at 1 µM. purified M. tuberculosis FBA, fluorescence read-out; in the data active = inhibition above about 27%;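 also: 0% = vehicle and 100% = reference inhibitor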
Target sequence (P9WQA3 whole entry, looked up): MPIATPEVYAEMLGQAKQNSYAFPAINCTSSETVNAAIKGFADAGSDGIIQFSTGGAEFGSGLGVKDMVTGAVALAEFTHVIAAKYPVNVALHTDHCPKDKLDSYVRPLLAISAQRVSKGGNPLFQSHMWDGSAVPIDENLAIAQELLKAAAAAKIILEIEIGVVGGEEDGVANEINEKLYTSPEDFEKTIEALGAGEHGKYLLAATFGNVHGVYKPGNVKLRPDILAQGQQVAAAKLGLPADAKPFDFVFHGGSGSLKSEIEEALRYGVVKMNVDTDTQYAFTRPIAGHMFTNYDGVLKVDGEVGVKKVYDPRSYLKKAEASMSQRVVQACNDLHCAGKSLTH
CCHFV vOTU inh = blocks the CCHF virus ovarian tumor domain protease; AID 651958; CCHFV vOTU protease, Pep-AMC fluorescence; inhibition, % at 11.5 µM; 0.55% of 370,000 active; also: 0% = vehicle wells with enzyme and 100% = no enzyme wells
Vc quorum ag = quorum light induction in luxS cqsA deficient V. cholerae. V. cholerae BH1578 lux reporter, luminescence, 6 h. activation, % at 18.7 µM. 0.16% of 350,000 active. AID 588436; in the data active = activation mostly above about 9.7%, no sharp cut-off
Numbers without * were called inactive; i = inactive; . = not tested or not shown; + = active, no number. Rule as the data show it, unless noted: active = inhibition above about 30%; inactive = the rest.

SMILES	GDH-TPI inh	Mtb FBA inh	CCHFV vOTU inh	Vc quorum ag
C[C@H]1CN([C@@H](C)CO)C(=O)c2cc(Br)cnc2O[C@H]1CN(C)C(=O)c1cccnc1	8.2	-2.1	-0.3	i
N#CC(C(=O)NC1CC1)c1nc2ccccc2nc1N1CCCC1 (centres undefined)	19.7	60.6*	-32.2	i
CC(C)c1ccc(C(C)NCCS(=O)(=O)c2ccc(Br)cc2)cc1 (centres undefined)	-0.3	2.3	34.9*	i
CC(C)(C)OC(=O)NC1CONC1=O (centres undefined)	12.5	1.8	-9.6	-0.3
CC1(CC(=O)O)C(=O)N=C2C=CC=CN21 (centres undefined)	1.5	166.6*	-109.4	-0.5
Cc1c(C(=O)N2CCCC2)sc(NC(=O)c2ccco2)c1C#N	30.7*	-3.4	2.7	.
CC(C)=C(NC(=O)c1ccccc1)C(=O)NC(Cc1ccccc1)C(=O)O (centres undefined)	3.3	-0.9	5.2	15.4*
COc1ccccc1/C=N/Nc1nc(C)cc(=O)[nH]1	25.9	-0.5	2.0	-5.3
COc1ccc(/C=C/C(=O)NC(=S)NNC(=O)c2cc(OC)c(OC)c(OC)c2)cc1OC	50.6*	0.4	5.9	-0.7
O=C(NCCCN1CCCC1=O)c1cccc(S(=O)(=O)N2CCN(c3ccccc3)CC2)c1	-8.3	0.8	-3.5	-0.2
O=c1c2ccccc2oc2cc(C#Cc3ccccn3)ccc12	7.6	-1.5	5.8	-5.0
COc1ccc2c(c1)CCc1cc(C(=O)O)sc1-2	22.7	+	-419.6	-0.3
COc1ccnc(Oc2ccc3ccccc3c2)c1C#N	-10.0	-6.3	-1.3	i
COC(=O)c1ccc(CC(=O)c2ccc(O)cc2O)o1	32.5*	-3.0	.	i
CN(C)c1ccc(C(CNS(=O)(=O)c2cccc([N+](=O)[O-])c2)N2CCOCC2)cc1 (centres undefined)	0.3	3.6	-7.2	-1.5
CN1CCN(c2cc(C(F)(F)F)nc(-c3ccccn3)n2)CC1	3.7	-0.8	2.5	0.8
Cc1ccccc1CNC(=O)CCn1nc(C)c2c(C)n(-c3ccccc3)nc2c1=O	-12.1	-3.2	2.2	-0.3
O=C1OCCN1C(=O)[C@H]1[C@H](c2ccccc2)C(c2ccccc2)=NN1c1ccc(Br)cc1	16.4	43.0*	-60.4	i
CC(C)C(=O)Nc1cccc(COc2ccc(CN(CCc3ccccc3)C(=O)OC(C)(C)C)cc2)c1	0.0	-1.9	25.6	i
O=C(NC1CC1)c1ccc2c3c(cccc13)CC2	9.8	4.3	2.3	i
Cc1cc(Br)cn2c(Cc3ccccc3)c(-c3ccc(F)cc3)nc12	.	0.2	13.1	.
Cc1cc(C(F)F)nn1CC(=O)NCc1ccc(Cl)cc1Cl	4.3	-0.6	3.4	0.1
CN1CCc2c(sc(/N=C/c3c[nH]c4ccccc34)c2C(N)=O)C1	11.1	15.2	-15.1	i
C=CCn1c(O)c(N=NC(=S)Nc2ccc(OC)c(Cl)c2)c2ccccc21	45.7*	0.1	-0.4	-0.4
NS(=O)(=O)c1ccc(N2N=C(c3ccccc3)CC2c2ccccc2)cc1 (centres undefined)	12.2	+	-283.7	i
SMILES	GDH-TPI inh	Mtb FBA inh	CCHFV vOTU inh	Vc quorum ag
COc1cc(/C=N/Nc2ccccc2[N+](=O)[O-])cc(OC)c1O	26.8	-13.2	-2.9	-0.2
NS(=O)(=O)c1ccc(N/N=C/c2ccc[nH]2)c([N+](=O)[O-])c1	72.7*	-7.7	22.6	-0.7
COc1cccc2sc(N3CCN(C(=O)c4ccco4)CC3)nc12	3.5	-1.6	-6.8	i
CC[n+]1c(/C=C(/C)SC)sc2ccccc21	38.3*	2.2	-6.6	0.0
COc1nccnc1NS(=O)(=O)c1ccc(N=Cc2c(C)[nH]n(-c3ccc(C)c(C)c3)c2=O)cc1	32.5*	-0.8	-8.5	i
O=c1oc2cc(O)ccc2cc1S(=O)(=O)c1ccccc1	15.3	+	-368.3	0.6
Cc1cccc(OC(C)C(=O)Nc2cc(Cl)ccc2-n2cncn2)c1 (centres undefined)	-4.0	-1.1	8.9	i
COc1ccc(CCNC2CCC(c3ccccc3)CC2)cc1 (centres undefined)	9.6	5.8	6.8	-0.9
COc1ccc(/C=C\C(=O)c2c(O)ccc3c(C)cc(=O)oc23)cc1OC	52.2*	5.3	7.0	i
CS(=O)(=O)N1CCN(C(=O)c2ccccc2F)CC1	-7.4	2.3	8.6	-0.5
CC(C)c1ccc(NC(=O)C(c2ccccc2)N2CCOCC2)cc1 (centres undefined)	-10.3	0.2	4.0	-0.1
CCOc1c(C(N)=O)c(-c2ccccc2)c2c(=O)[nH]c3ccccc3n12	14.3	112.2*	-0.6	i
CCCN1CCCCC(NC(C)=O)C1=O (centres undefined)	.	.	6.3	.
COc1c(Br)cc(Br)cc1/C=N/n1c(C)nnc1C	0.3	0.9	-10.1	5.6*
O=C(Nc1ccc2nn(-c3ccc(F)cc3)nc2c1)c1cccnc1	5.7	-0.1	-4.6	i
Cn1c(=NC(=O)c2ccco2)sc2ccccc21	33.5*	-0.6	17.6	-0.6
CCCCCCCCN1C(=O)[C@H](CC(=O)NCC2CCCCC2)C[C@@]2(C(=O)OC)CC(C)(C)CC=C12	.	.	25.9	.
Cc1cc(CNC(=O)c2cccc([N+](=O)[O-])c2C)c2ccccc2n1	4.9	-2.6	10.0	-0.1
CC(=O)c1ccc(N/N=C(/C(N)=O)C2=NC(C)(C)Cc3ccccc32)cc1	34.6*	-2.7	10.9	-0.6
COc1ccccc1C=NN=C1c2ccccc2-c2ccccc21	-6.0	2.0	11.9	i
CC1(C)Cc2c(c(N3CCOCC3)nc3sc4c(NCCN)ncnc4c23)CO1	46.8*	12.4	-3.0	-0.4
COc1ccc(Cc2noc(CN(C)C3CC(C)(C)NC(C)(C)C3)n2)cc1OC	7.7	0.8	9.7	-0.5
Cc1cccc(C(=O)NNC(=O)c2ccc(Cl)cc2)c1O	6.8	0.9	-0.4	50.0*
COc1ccc(/C=N/Nc2ncnc(Cl)c2N)cc1OC	15.6	2.0	-2.0	-0.2
CCOC(=O)NN=C1CN(S(=O)(=O)c2ccc(C)cc2)C1	-1.6	-1.0	13.6	-0.1
SMILES	GDH-TPI inh	Mtb FBA inh	CCHFV vOTU inh	Vc quorum ag
CCOc1ccc2nc(NC(=O)c3ccc(S(=O)(=O)N4CCOCC4)cc3)sc2c1	8.5	1.4	-1.2	-0.5
COc1ccc(-c2cn3ccccc3n2)cc1OC	5.6	158.6*	-61.4	-0.2
O=C(Nc1ccc2c(c1)OCO2)c1csc(COCCO)n1	11.5	-0.7	.	-0.8
COc1ccc(-c2cc(C(F)(F)F)nc(SCC(=O)N(C)Cc3cn(C)nc3C)n2)cc1OC	40.9*	13.2	-6.9	-0.4
COc1ccc(-c2cc(=O)c3cc(OC)ccc3[nH]2)cc1	3.4	75.8*	.	i
COc1ccc(C(C(=O)NC(C)(C)C)N(C(=O)CCC(=O)Nc2cc(C)on2)c2ccc3c(c2)OCCO3)cc1 (centres undefined)	0.8	-0.9	-6.5	-0.3
O=C(Oc1cc2oc(=O)cc(-c3ccccc3)c2cc1Cl)C1CCCCC1	16.0	31.6*	1.0	-1.0
Cc1c2c(n3c(nc4ccccc43)c1C#N)N(CCN(C)C)CC2	-2.2	+	-183.3	-1.8

Screening results: PubChem, several laboratories
